Measurements taken from PubChem BioAssay (EPA / NIEHS).
Records with an inconclusive call do not appear. Some compounds were tested as several samples or in several runs, with calls that do not always agree. The source made the active and inactive calls. The calls were made as follows, unless noted: active = hit-call score of the fitted dose curve at least 0.9, where 1 is the maximum; inactive = score below 0.9.

Tests used:
[1] = TOX21_p53_BLA_p2_viability: Viability Assessment in the Tox21 HCT-116 p53 Agonism Beta-lactamase Assay, Phase 2 (AID 2283591; active = hit-call score of the fitted dose curve at least 0.9, where 1 is the maximum;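 also: compound exposure lasted 16 h at 37 °C; actives lower the ATP signal meaning cytotoxicity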)
Outline: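 HCT116 p53-bla cells, 4000/well, dosed after 5 h plating (217-fold dilution of DMSO stocks) and incubated 16 h at 37C. Viability taken as cellular ATP by CellTiter-Glo luminescence after 30 min RT; signal loss marks cytotoxicity.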

[2] = target: Cellular tumor antigen p53 (Homo sapiens) (UniProt P04637); assay: TOX21_p53_BLA_p2_ratio: Tox21 HCT-116 p53 Agonism Beta-lactamase Assay, Ratio, Phase 2 (AID 2283592; active = hit-call score of the fitted dose curve at least 0.9, where 1 is the maximum)
Outline: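 Cleaved-to-uncleaved substrate ratio (460 vs 530 nm) measured in HCT116 cells with an inducible beta-lactamase reporter linked to p53 activity. Compounds incubated 16 h at 37C before 2 h room-temperature CCF4-AM loading.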

[3] = TOX21_p53_BLA_p3_viability: Viability Assessment in the Tox21 HCT-116 p53 Agonism Beta-lactamase Assay, Phase 3 (AID 2283593; active = hit-call score of the fitted dose curve at least 0.9, where 1 is the maximum;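 also: cells exposed to compound for 16 h before reading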)
Outline: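 HCT116 cells, 4000/well, dosed 5 h after plating by pin transfer (217-fold dilution from DMSO stock) and incubated 16 h at 37C, 5% CO2. Viability read as ATP luminescence with CellTiter-Glo after 30 min at room temperature.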

[4] = target: Cellular tumor antigen p53 (Homo sapiens) (UniProt P04637); assay: TOX21_p53_BLA_p3_ratio: Tox21 HCT-116 p53 Agonism Beta-lactamase Assay, Ratio, Phase 3 (AID 2283596; active = hit-call score of the fitted dose curve at least 0.9, where 1 is the maximum)
Outline: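 Cells were seeded at 4000/well, rested 5 h at 37C, then dosed with DMSO compound solutions (217-fold dilution) for 16 h. CCF4-AM substrate was loaded for 2 h at room temperature, and the 460/530 nm emission ratio was fitted for gain of signal versus DMSO.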

[5] = TOX21_p53_BLA_p4_viability: Viability Assessment in the Tox21 HCT-116 p53 Agonism Beta-lactamase Assay, Phase 4 (AID 2283597; active = hit-call score of the fitted dose curve at least 0.9, where 1 is the maximum;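 also: hits lower the luminescence signal meaning cytotoxicity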)
Outline: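 Viability is taken as cellular ATP: after 16 h compound exposure of HCT116 cells and a 2 h room-temperature CCF4-AM substrate step, CellTiter-Glo reagent is added and luminescence is measured 30 min later.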

[6] = TOX21_p53_BLA_p5_viability: Viability Assessment in the Tox21 HCT-116 p53 Agonism Beta-lactamase Assay, Phase 5 (AID 2283600; active = hit-call score of the fitted dose curve at least 0.9, where 1 is the maximum)
Outline: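 Viability is taken from cellular ATP content, measured by luciferase luminescence in the same wells after the beta-lactamase ratio read. Cells are seeded at 4000 per well and exposed to DMSO-dissolved compounds, diluted 217-fold, for 16 h.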

[7] = target: Cellular tumor antigen p53 (Homo sapiens) (UniProt P04637); assay: TOX21_p53_BLA_p4_ratio: Tox21 HCT-116 p53 Agonism Beta-lactamase Assay, Ratio, Phase 4 (AID 2283601; active = hit-call score of the fitted dose curve at least 0.9, where 1 is the maximum)
Outline: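 HCT-116 p53 beta-lactamase reporter cells (4000/well) preincubated 5 h, then compound (217-fold dilution of DMSO stock) for 16 h at 37C. CCF4-AM substrate added 2 h at room temperature; 460/530 nm emission ratio fitted upward versus DMSO.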

[8] = CCTE_Shafer_MEA_dev_firing_rate_mean: CCTE's Neural Network Formation Assay for Mean Firing Rate, Shafer Lab (AID 2284031)
Outline: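 Extracellular spike frequency, AUC over DIV 5–12 recordings, in rat cortical neuron MEA cultures dosed from plating; loss direction vs DMSO.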

[9] = CCTE_Shafer_MEA_dev_per_burst_spike_percent: CCTE's Neural Network Formation Assay for Percent of Spikes in a Burst, Shafer Lab (AID 2284032)
Outline: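 Value is trapezoidal AUC over recordings on days 5, 7, 9 and 12 of the well-mean fraction of spikes falling in single-electrode bursts; rat cortical cultures exposed continuously from plating, treatment renewed DIV 5 and 9, fitted downward against DMSO.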

[10] = CCTE_Shafer_MEA_dev_burst_rate: CCTE's Neural Network Formation Assay for Burst Rate, Shafer Lab (AID 2284042)
Outline: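 Rat primary cortical cultures on PEI/laminin MEA; compound from plating, re-dosed at DIV 5, 9 media change. Single-electrode bursts/recording length, well mean of active electrodes; AUC over DIV 5–12 recordings; loss-of-signal vs DMSO.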

[11] = CCTE_Shafer_MEA_dev_per_burst_interspike_interval: CCTE's Neural Network Formation Assay for Burst Interspike Interval, Shafer Lab (AID 2284044)
Outline: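 Developmental network-formation MEA in primary rat cortical cultures with exposure spanning days 0–12. Within-burst ISI is averaged per well and integrated across recording days by area under the curve, with DMSO as negative control baseline.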

[12] = CCTE_Shafer_MEA_dev_burst_duration_mean: CCTE's Neural Network Formation Assay for Mean Burst Duration, Shafer Lab (AID 2284045);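 as to AC50: curve fitted for loss meaning shorter burst duration than DMSO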
Outline: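 Rat cortical cultures, 1.5 x 10^5 cells/well with laminin drop; continuous dosing days 0–12, media plus treatment refreshed DIV 5, 9. AxIS adaptive spike detection; mean single-electrode burst duration, AUC over four recordings, negative direction vs DMSO.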

[13] = CCTE_Shafer_MEA_dev_interburst_interval_mean: CCTE's Neural Network Formation Assay for Mean Interburst Interval, Shafer Lab (AID 2284046);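 also: well-mean interburst interval of bursting electrodes as AUC over four recording days; curve fitted for decrease in interburst interval relative to DMSO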
Outline: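 Rat cortical neurons, 1.5 x 10^5 cells/well, 48-well MEA; compound from day 0 through DIV 12, media and treatment renewed DIV 5/9. Recordings DIV 5, 7, 9, 12; well-mean interburst interval → trapezoidal AUC, loss direction vs DMSO.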

[14] = CCTE_Shafer_MEA_dev_inter_network_spike_interval_mean: CCTE's Neural Network Formation Assay for Mean Inter-network Spike Interval, Shafer Lab (AID 2284047)
Outline: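 Primary rat cortical neurons on PEI-coated 48-well MEAs (16 electrodes/well) were exposed from plating day 0 to DIV 12, with dosing renewed at DIV 5 and 9. Recordings at DIV 5, 7, 9, 12 were collapsed by trapezoidal AUC, loss-of-signal fit vs DMSO.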

[15] = CCTE_Shafer_MEA_dev_network_spike_number: CCTE's Neural Network Formation Assay for Number of Network Spikes, Shafer Lab (AID 2284048);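 also: synchronized bursts across electrodes counted on days 5 7 9 12 and integrated as AUC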
Outline: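 Rat cortical primary cultures on 48-well MEA (16 electrodes/well); continuous exposure DIV 0–12, full medium and treatment exchange DIV 5, 9. Readout: network spike count, AxIS adaptive detection, recordings DIV 5/7/9/12 collapsed to AUC; loss-of-signal fit, DMSO baseline.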

[16] = CCTE_Shafer_MEA_dev_network_spike_peak: CCTE's Neural Network Formation Assay for Mean Number of Electrodes in Network Spike, Shafer Lab (AID 2284049)
Outline: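 Network-spike peak electrode count from recordings on days 5, 7, 9 and 12 was combined as trapezoidal area under the curve. Rat cortical cultures were treated continuously from plating, with compound renewed at each feed (DIV 5, 9); fits versus DMSO.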

[17] = CCTE_Shafer_MEA_dev_network_spike_duration_std: CCTE's Neural Network Formation Assay for Standard Deviation of Network Spike Duration, Shafer Lab (AID 2284052);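 also: area under curve of spike duration SD across recording days 5 to 12; hits are decreases in network spike duration SD versus DMSO vehicle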
Outline: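 Rat cortical cultures, 1.5 x 10^5 cells/well, exposed continuously from plating to DIV 12 with media/compound renewal at DIV 5, 9. Spontaneous activity recorded DIV 5/7/9/12, AxIS adaptive spike detector; AUC across days; negative direction vs DMSO.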

[18] = CCTE_Shafer_MEA_dev_per_network_spike_spike_number_mean: CCTE's Neural Network Formation Assay for Mean Number of Spikes in a Network Spike, Shafer Lab (AID 2284053)
Outline: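 Rat cortical primary cultures on 48-well MEA; compound from day 0, re-dosed with full media change DIV 5, 9. Recorded DIV 5, 7, 9, 12; spikes in 0.05 s window at network-spike peak ÷ total network spikes; AUC; loss vs DMSO.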

[19] = CCTE_Shafer_MEA_dev_per_network_spike_spike_percent: CCTE's Neural Network Formation Assay for Percent of Spikes in a Network Spike, Shafer Lab (AID 2284054)
Outline: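 Read-out: percent of spikes falling in a 0.05 s window at network-spike peak, from spontaneous MEA recordings on days 5, 7, 9 and 12; trapezoidal AUC; loss of signal versus DMSO. Rat cortical cultures, compound present throughout.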

[20] = CCTE_Shafer_MEA_dev_AB: CCTE's Alamar Blue Assay for Cytotoxicity in the Neural Network Formation Assay, Shafer Lab (AID 2284083; active = hit-call score of the fitted dose curve at least 0.9, where 1 is the maximum;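 also: resazurin reduction fluorescence as viability of cultured neurons; twelve days of exposure from plating with re-dosing on DIV 5 and 9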)
Outline: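 Rat cortical primary cultures, 1.5 x 10^5 cells/well on MEA; continuous compound exposure over 12 days of network development, re-dosed with full medium change DIV 5 and 9. Alamar Blue fluorescence; loss of signal = cytotoxicity vs DMSO baseline.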

[21] = CCTE_Shafer_MEA_dev_mutual_information_norm: CCTE's Neural Network Formation Assay for Mutual Information Normalization, Shafer Lab (AID 2284091)
Outline: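 Neurons from rat cortex were seeded at 1.5 x 10^5 cells/well onto PEI-coated MEAs in a laminin drop, then exposed to compound from day 0 for twelve days. Network recordings on four days gave mutual information, summarised by AUC relative to DMSO.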

[22] = IUF_NPC1b_proliferation_BrdU_72hr: Leibniz Research Institute for Environmental Medicine (IUF) 72-hour Neural Progenitor Cell Bromodeoxyuridine (BrdU) Proliferation Assay (NPC1b) (AID 2284207)
Outline: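 Luminescent BrdU ELISA measured DNA synthesis during the last 16 h of a 72 h exposure of primary human neural progenitor spheres grown with EGF and FGF. Signal was fitted relative to DMSO controls.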

[23] = IUF_NPC1a_proliferation_area_72hr: Leibniz Research Institute for Environmental Medicine (IUF) 72-hour Neural Progenitor Cell Proliferation Area Assay (NPC1a) (AID 2284208)
Outline: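 Proliferation is scored as sphere area gain in primary human fetal neural progenitors treated for 72 h in EGF/FGF-containing medium. Viability, LDH and BrdU readouts come from the same wells.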

[24] = IUF_NPC1_viability_72hr: Viability Assessment at 72 hours in the Leibniz Research Institute for Environmental Medicine (IUF) Neural Progenitor Cell Proliferation Assay (NPC1) (AID 2284209)
Outline: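 Three-day continuous exposure of human neural progenitor spheres under EGF/FGF-driven proliferation; cell viability scored by alamar blue signal versus DMSO.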

[25] = CCTE_Mundy_HCI_Cortical_Synap_Neur_Matur_NeuriteSpotCountPerNeuriteLength: CCTE's Synaptogenesis and Neurite Maturation Assay in rat cortical cells for Neurite Spot Count per Neurite Length, Mundy Lab (AID 2284210)
Outline: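 Read-out: synaptophysin puncta counted along MAP2-stained neurites, normalised to neurite length, by automated high-content imaging. Rat cortical cells; AraC DIV 5; chemical dosing DIV 7; termination DIV 12. DMSO baseline.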

Chain of Cellular tumor antigen p53 (Homo sapiens) (P04637 whole entry, looked up): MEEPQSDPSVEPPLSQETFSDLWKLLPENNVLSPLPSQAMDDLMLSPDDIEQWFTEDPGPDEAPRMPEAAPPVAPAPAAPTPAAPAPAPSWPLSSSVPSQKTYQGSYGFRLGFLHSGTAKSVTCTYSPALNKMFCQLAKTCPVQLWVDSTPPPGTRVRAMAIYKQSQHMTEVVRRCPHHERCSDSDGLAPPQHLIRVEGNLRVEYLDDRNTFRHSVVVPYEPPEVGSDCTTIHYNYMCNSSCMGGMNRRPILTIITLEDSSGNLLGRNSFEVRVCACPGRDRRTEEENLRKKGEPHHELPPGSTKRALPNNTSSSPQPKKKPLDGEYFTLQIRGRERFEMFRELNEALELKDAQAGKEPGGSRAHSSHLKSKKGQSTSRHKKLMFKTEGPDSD

With `C[C@H](CS)C(=O)N1CCC[C@H]1C(=O)O` the outcome [1] was “inactive”, the outcome [2] was “inactive” and the outcome [3] was “inactive”. The outcome [4] was “inactive”, the outcome [5] was “inactive” and the outcome [6] was “inactive”. The outcome [7] was “inactive”, the outcome [8] was “inactive” and the outcome [9] was “inactive”. The outcome [10] was “inactive”, the outcome [11] was “inactive” and the AC50 [12] was 21.6 µM (active). The outcome [12] was “inactive”, the outcome [13] was “inactive” and the outcome [14] was “inactive”. The outcome [15] was “inactive”, the outcome [16] was “inactive” and the outcome [17] was “inactive”. The outcome [18] was “inactive”, the outcome [19] was “inactive” and the outcome [20] was “inactive”. For the same molecule, the outcome [21] was “inactive”, the outcome [22] was “inactive” and the outcome [23] was “inactive”. The outcome [24] was “inactive” and the outcome [25] was “inactive”.
